Test results as given in PubChem BioAssay (NCI).
Compounds without any hit were thinned out: in the full panel of roughly 83,000, 20% have a hit.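 96-well plates, one dose, 48 hours. Percent growth reported; active if below 10.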 Unmarked numbers belong to inactive results. Activity calls are given as the source filed them.

Tests used:
Experiment in all cases: NCI-60 one-dose screen, 48 h (100 = growth as untreated, 0 = no growth, -100 = all killed)
Conditions in all cases: 10 µM unless noted
[1] = test system: NCI-H23 lung
[2] = test system: NCI-H226 lung
[3] = test system: NCI-H322M lung
[4] = test system: HOP-62 NSCLC
[5] = test system: NCI-H460 lung
[6] = test system: HOP-92 NSCLC
[7] = test system: NCI-H522 lung
[8] = test system: A549/ATCC NSCLC
[9] = test system: 786-0 renal
[10] = test system: COLO 205 colon

| SMILES | growth [1] | growth [2] | growth [3] | growth [4] | growth [5] | growth [6] | growth [7] | growth [8] | growth [9] | growth [10] |
| --- | --- | --- | --- | --- | --- | --- | --- | --- | --- | --- |
| O=C(Nc1cccc(Cl)c1)Nc1nc2ccc(-c3cccc4ccccc34)cc2s1 | 24.6% | 57.5% | 71.1% | 61% | 34.1% | -2.69% (active) | 25.8% | 36.9% | 82.5% | 49.7% |
| N#Cc1c(NC(=O)c2ccccc2C(F)(F)F)sc2c1CCC(=O)C2 | 3.19% (active) | 13.6% | 95.5% | 33% | 13.5% | -36.7% (active) | -4.76% (active) | 75.4% | 28.7% | -18.2% (active) |
| CCOC(=O)c1c(NC(=O)c2ccc(C(C)(C)C)cc2)sc2cc(OCCN3CCCCC3)ccc12 | 88.6% | 101% | 83.1% | 91.1% | 13.9% | 66.1% | 96.8% | 77% | 75.5% | 25.6% |
| COc1ccc(C2CC(c3ccc(Nc4nc(NCCO)nc(Nc5ccc(Cl)cc5)n4)cc3)=Nc3c(N)nc(N)nc3N2)cc1 (stereo not given) | 57.8% | 88.7% | 93.2% | 37.4% | 63% | 74.6% | 56.1% | 95.1% | 71% | 92.1% |
| COc1cc(/C=C/C(=O)c2ccc(NC(=O)COc3cccc4cccnc34)cc2)cc(OC)c1OC | 78.7% | 88.7% | 90.4% | 114% | 72.5% | 90.1% | 80.4% | 87.1% | 89% | 100% |
| O=C(/C=C/Nc1ccc(S(=O)(=O)O)cc1)c1ccc(F)cc1 | 95.9% | 98.5% | 102% | 117% | 101% | 96.2% | 98.5% | 101% | 106% | 101% |
| Cc1ccc(Nc2ncnc3c2c(C)nn3-c2ccc([N+](=O)[O-])cc2)cc1 | 77.3% | 8.18% (active) | 88.5% | 60.3% | 30.7% | 111% | 74.8% | 45.1% | 86.9% | 72.2% |
| CCOC(=O)/C(F)=C/C1CC1CCc1cccc(C(F)(F)F)c1 (stereo not given) | 101% | 102% | 106% | 98.3% | 111% | 116% | 100% | 107% | 103% | 103% |
| IP(CCCSc1n(Cc2ccc3ccccc3c2)c(-c2ccccc2)c(-c2ccccc2)[n+]1Cc1ccc2ccccc2c1)(c1ccccc1)(c1ccccc1)c1ccccc1 | 26.3% | 78.8% | 63.5% | 31.2% | 22.8% | -1.48% (active) | 8.1% (active) | 26.7% | 87.2% | -9.45% (active) |
| Cc1cn(-c2cc(NC(=O)c3cncc(C#Cc4cnc5ccc(O[C@@H]6CCOC6)nn45)c3)cc(C(F)(F)F)c2)cn1 | -46.6% (active) | -16% (active) | -12.7% (active) | -12% (active) | -76.9% (active) | -44.6% (active) | -69.3% (active) | -75.3% (active) | -88.2% (active) | -84.9% (active) |
| C=CCn1c(SCC(=O)Nc2cccc(C(=O)/C=C/c3ccc(Cl)cc3)c2)nc2ccccc2c1=O | 92.3% | 102% | 95.6% | 113% | 95.4% | 88.7% | 81.8% | 85.7% | 98.2% | 112% |
| Clc1ccc(-c2csc(Nc3cccc(Nc4csc(-c5ccc(Cl)cc5)n4)c3)n2)cc1 | 72.3% | 74.6% | 68.9% | 85.3% | 79.1% | 75.9% | 45.6% | 88.5% | 104% | 94.2% |
| Cc1ccc(NC(=O)c2ccc(CN3CCN(C)CC3)c(I)c2)cc1Oc1ccc(-c2[nH]nc3ncnc(N)c23)cc1 | 87.9% | 91.8% | 89.8% | 105% | 90.4% | 83.4% | 46.6% | 66.1% | -74.7% (active) | 53% |
| O=C(CCCCCCN1CC(=O)N2[C@@H](c3cccc(Cl)c3)c3[nH]c4ccccc4c3C[C@H]2C1=O)NO | 71.3% | 102% | 66.4% | 51.9% | 43.1% | 44.5% | 19.2% | 79.6% | 79% | 36.9% |
| CS(=O)(=O)c1ccc2c(c1)c1c(n2Cc2ccc(Cl)cc2)CCCC1 | 73.5% | 80.1% | 87.7% | 75.8% | 71.6% | 65.7% | 13.7% | 64.5% | 83.5% | 83.3% |
| COCCOc1ccc(-c2csc(NC(C)=O)n2)cc1NS(=O)(=O)c1cccc2c(N(C)C)cccc12 | 104% | 84.9% | 92.6% | 102% | 100% | 58.6% | 85.2% | 98.3% | 95.8% | 94.5% |
